Structures are written as SMILES. About 3,700 (1.2%) of roughly 300,000 compounds were called active. Roughly 20% stayed inconclusive and do not appear here. This is one part of a sample in which actives are shown more often than they occur. No cut-off for these calls is given here.

The assay deals with HEK293. The assay can be described thus: qHTS for Inhibitors of binding or entry into cells for Lassa Virus. [Related pubchem assays (depositor defined):AID463114, AID540249]. In kind it is functional, Homo sapiens. To be noted: read-out: Potency.
As to `C[C@@H]1O[C@@H](O[C@H]2C[C@@H](O)[C@]3(CO)[C@H]4[C@H](O)C[C@]5(C)[C@@H]([C@@H]6COC(=O)C6)CC[C@]5(O)[C@@H]4CC[C@]3(O)C2)[C@H](O)[C@H](O)[C@H]1O` [DIHYDROOUABAIN], the AC50 is 1.58 µM (active).

(Values after ChEMBL document CHEMBL1201862, “PubChem BioAssay data set” (2004).)
